Assay results: PubChem BioAssay (NCATS)
Records with an inconclusive call do not appear. The source made the active and inactive calls. The call rests on the fitted dose curve; in most records, active means well fitted cell-killing curve with a large enough effect; inconclusive means small, poorly fitted or top-dose-only effect, or effect the other way; inactive means flat fitted curve, though single readings scatter.

assay: qHTS assay for cell viability of the p53RE-bla HCT-116 cell line (AID 743292); conditions: p53RE-bla HCT-116 viability, ATP luminescence, 16 h; series mostly up to 95 µM; further: nearly all actives have a fitted effect of over 55% in size
Source text: U.S. Tox21 Program National Center for Advancing Translational Sciences [NCATS] NIH Chemical Genomics Center [NCGC] U.S. Environmental Protection Agency [EPA] National Institutes of Environmental Health Sciences [NIEHS] National Toxicology Program [NTP] U.S. Food and Drug Administration [FDA] Tox21 Assay Overview: The CellTiter-Glo Luminescent Cell Viability Assay (Promega, Madison, WI) is a homogeneous method to determine the number of viable cells in culture based on quantitation of the ATP present, which signals the presence of metabolically active cells. This cell viability assay was used to screen environmental chemicals in the CellSensor p53RE-bla HCT-116 cell line (Invitrogen).
Tox21 Assay Protocol Summary: Cell viability after compound treatment was measured using a luciferase-coupled ATP quantitation assay (CellTiter-Glo viability assay, Promega, Madison, WI) in CellSensor p53RE-bla HCT-116 cell line (Invitrogen). Total intracellular ATP content corresponds to the number of metabolically competent cells after compound treatment. The cells were dispensed at 4,000 cells/5 uL/well in 1,536-well white/solid bottom assay plates using a Flying Reagent Dispenser (Aurora Discovery, San Diego, CA). The cells were incubated for 5 h at 37 C, followed by the addition of 23 nL of compounds dissolved in DMSO, positive controls or DMSO only using a pintool work station (Kalypsys, San Diego, CA). The assay plates were incubated for 16 h at 37 C, followed by the addition of 5 uL/well of CellTiter-Glo reagent. After 30 min incubation at room temperature, the luminescence intensity of the plates was measured using a ViewLux plate reader (PerkinElmer, Shelton, CT).

Row | Compound | outcome
1 | Nc1ccc(N=Nc2ccccc2)c(N)n1 | inactive
2 | Cc1ccc(S(=O)(=O)NCl)cc1 | inactive
3 | CCCCCCCCCCCCCCCCCC(=O)OC[C@@H](O)[C@H]1OC[C@H](O)[C@H]1O | inactive
4 | COC(=O)c1ccccc1O | inactive
5 | CC(C)CCCCCCc1ccc(O)cc1 | inactive
6 | CCCCC(CC)COS(=O)(=O)O (stereo not given) | inactive
7 | C[C@H](CCC(=O)O)[C@H]1CC[C@H]2[C@@H]3CC[C@@H]4C[C@H](O)CC[C@]4(C)[C@H]3C[C@H](O)[C@]12C | inactive
8 | c1ccc2ccccc2c1 | inactive
9 | CO[C@@H]1[C@H](OC(=O)/C=C/C=C/C=C/C=C/C(=O)O)CC[C@]2(CO2)[C@H]1[C@@]1(C)O[C@@H]1CC=C(C)C | inactive
10 | Oc1cccc(O)c1O | inactive
11 | CO/N=C(/C(=O)N[C@@H]1C(=O)N2C(C(=O)O)=C(COC(N)=O)CS[C@H]12)c1ccco1 | inactive
12 | O=P(O)(O)O | inactive
13 | OCl | inactive
14 | CN(CCO)CC(O)Cn1cnc2c1c(=O)n(C)c(=O)n2C (stereo not given) (tested in a mixture with another compound) | inactive
15 | NC(N)=O | inactive
16 | CC(C)[C@@H]1CC[C@@H](C)C[C@H]1O | inactive
17 | CC/C=C\C/C=C\C/C=C\CCCCCCCC(=O)O | inactive
18 | O=C(OCc1ccccc1)c1ccc(O)cc1 | inactive
19 | CC[C@H]1OC(=O)[C@H](C)[C@@H](O[C@H]2C[C@@](C)(OC)[C@@H](O)[C@H](C)O2)[C@H](C)[C@@H](O[C@@H]2O[C@H](C)C[C@H](N(C)C)[C@H]2O)[C@](C)(O)C[C@@H](C)CN(C)[C@H](C)[C@@H](O)[C@]1(C)O | inactive
20 | [O-][N+](=Nc1ccccc1)c1ccccc1 | inactive

Row | Compound | outcome
21 | CC1=CCC2CC1C2(C)C (stereo not given) | inactive
22 | CC(C)O | inactive
23 | CC1=CC(=O)NS(=O)(=O)O1 | inactive
24 | Nc1nccs1 | inactive
25 | Oc1ccc(/C=C/c2cc(O)cc(O)c2)cc1 | inactive
26 | C[Si](C)(C)O[Si](C)(C)C | inactive
27 | C[C@H](CCC(=O)O)[C@H]1CC[C@H]2[C@@H]3[C@H](O)C[C@@H]4C[C@H](O)CC[C@]4(C)[C@H]3C[C@H](O)[C@]12C | inactive
28 | OCCOCCOCCO | inactive
29 | C/C=C/C=C/C(=O)O | inactive
30 | OB(O)O | inactive
31 | Cc1ncc[nH]1 | inactive
32 | CCOC(C)OCC | inactive
33 | ClC(Cl)Cl | inactive
34 | O.O.O.O.O.O.O.O=S(=O)([O-])[O-].[Co+2] | inactive
35 | CCCCO | inactive
36 | Nc1ncnc2c1ncn2[C@H]1CC[C@@H](CO)O1 | inactive
37 | OCc1ccccc1 | inactive
38 | Cc1ccc(S(=O)(=O)O)cc1C | inactive
39 | CO | inactive
40 | CC(C)(C)CC(C)(C)c1ccc(OCCO)cc1 | inactive
